Many of the other results were omitted from the sample, so the strongest signals are more common in it than they were.
Columns and labels:
Assay in all cases: glycan array binding signal (z-score within array); higher = stronger binding
Details in all cases: glycan notation: IUPAC condensed, linker removed
[1] = target: Fuc(a1-2)Gal
Method in brief: (§1)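 Arrays were curated from the Consortium for Functional Glycomics database, 3228 in total, and kept only where the protein sequence was available. Binding is expressed as a within-array Z-score. This score was averaged across arrays of the same protein sequence at different concentrations or buffers and across linkers, and negative values can be read as non-binding.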

[2] = target: Fuc(a1-2)Gal(b1-3)GlcNAc(b1-3)[Fuc(a1-2)Gal(b1-3)GlcNAc(b1-6)]GalNAc
Method in brief: as §1

[3] = target: Fuc(a1-2)Gal(b1-4)GlcNAc(b1-3)Gal(b1-4)GlcNAc(b1-2)Man(a1-3)[Fuc(a1-2)Gal(b1-4)GlcNAc(b1-3)Gal(b1-4)GlcNAc(b1-2)Man(a1-6)]Man(b1-4)GlcNAc(b1-4)GlcNAc
Method in brief: as §1

[4] = target: Fuc(a1-2)[Gal(a1-3)]Gal(b1-4)[Fuc(a1-3)]Glc
Method in brief: as §1

[5] = target: Fuc(a1-3)[Gal(b1-4)]GlcNAc(b1-2)Man(a1-3)[Fuc(a1-3)[Gal(b1-4)]GlcNAc(b1-2)Man(a1-6)]Man(b1-4)GlcNAc(b1-4)[Fuc(a1-6)]GlcNAc
Method in brief: as §1

[6] = target: Fuc(a1-3)[Gal(b1-4)]GlcNAc(b1-6)[Gal(b1-3)GlcNAc(b1-3)]Gal(b1-4)Glc
Method in brief: as §1

[7] = target: Fuc(a1-3)[GalNAc(b1-4)]GlcNAc
Method in brief: as §1

[8] = target: Fuc(a1-4)GlcNAc
Method in brief: as §1

[9] = target: Gal(a1-3)Gal(b1-3)GlcNAc(b1-2)Man
Method in brief: as §1

[10] = target: Gal(a1-3)Gal(b1-3)GlcNAc(b1-6)GalNAc
Method in brief: as §1

[11] = target: Gal(a1-3)Gal(b1-4)GlcNAc(b1-6)GalNAc
Method in brief: as §1

[12] = target: Gal(a1-4)Gal(b1-3)GlcNAc(b1-2)Man(a1-3)[Gal(a1-4)Gal(b1-3)GlcNAc(b1-2)Man(a1-6)]Man(b1-4)GlcNAc(b1-4)GlcNAc
Method in brief: as §1

[13] = target: Gal(b1-3)GlcNAc(b1-2)[Gal(b1-3)GlcNAc(b1-6)]Man(a1-6)[Gal(b1-3)GlcNAc(b1-2)Man(a1-3)]Man(b1-4)GlcNAc(b1-4)GlcNAc
Method in brief: as §1

[14] = target: Gal(b1-4)GlcNAc(b1-2)Man
Method in brief: as §1

[15] = target: Gal(b1-4)GlcNAc(b1-2)Man(a1-6)Man(b1-4)GlcNAc(b1-4)GlcNAc
Method in brief: as §1

[16] = target: Gal(b1-4)GlcNAc(b1-2)Man(a1-6)[Man(a1-3)]Man(b1-4)GlcNAc(b1-4)GlcNAc
Method in brief: as §1

[17] = target: Gal(b1-4)GlcNAc(b1-2)[Gal(b1-4)GlcNAc(b1-6)]Man(a1-6)[GlcNAc(b1-4)][Gal(b1-4)GlcNAc(b1-2)[Gal(b1-4)GlcNAc(b1-4)]Man(a1-3)]Man(b1-4)GlcNAc(b1-4)[Fuc(a1-6)]GlcNAc
Method in brief: as §1

[18] = target: Gal(b1-4)GlcNAc(b1-3)Gal(b1-3)GlcNAc
Method in brief: as §1

[19] = target: Gal(b1-4)GlcNAc(b1-3)Gal(b1-4)GlcNAc(b1-2)[Gal(b1-4)GlcNAc(b1-3)Gal(b1-4)GlcNAc(b1-6)]Man(a1-6)[Gal(b1-4)GlcNAc(b1-3)Gal(b1-4)GlcNAc(b1-2)Man(a1-3)]Man(b1-4)GlcNAc(b1-4)GlcNAc
Method in brief: as §1

[20] = target: Gal(b1-4)GlcNAc(b1-3)Gal(b1-4)GlcNAc(b1-3)Gal(b1-4)GlcNAc(b1-2)Man(a1-3)[Gal(b1-4)GlcNAc(b1-3)Gal(b1-4)GlcNAc(b1-3)Gal(b1-4)GlcNAc(b1-2)Man(a1-6)]Man(b1-4)GlcNAc(b1-4)[Fuc(a1-6)]GlcNAc
Method in brief: as §1

[21] = target: Gal(b1-4)GlcNAc(b1-3)Gal(b1-4)GlcNAc(b1-3)Gal(b1-4)GlcNAc(b1-2)[Gal(b1-4)GlcNAc(b1-3)Gal(b1-4)GlcNAc(b1-3)Gal(b1-4)GlcNAc(b1-6)]Man(a1-6)[Gal(b1-4)GlcNAc(b1-3)Gal(b1-4)GlcNAc(b1-3)Gal(b1-4)GlcNAc(b1-2)Man(a1-3)]Man(b1-4)GlcNAc(b1-4)[Fuc(a1-6)]GlcNAc
Method in brief: as §1

[22] = target: Gal(b1-4)GlcNAc(b1-3)Gal(b1-4)GlcNAc(b1-3)Gal(b1-4)GlcNAc(b1-3)Gal(b1-4)GlcNAc(b1-3)Gal(b1-4)GlcNAc(b1-2)Man(a1-3)[Gal(b1-4)GlcNAc(b1-3)Gal(b1-4)GlcNAc(b1-3)Gal(b1-4)GlcNAc(b1-3)Gal(b1-4)GlcNAc(b1-3)Gal(b1-4)GlcNAc(b1-2)Man(a1-6)]Man(b1-4)GlcNAc(b1-4)GlcNAc
Method in brief: as §1

[23] = target: Gal(b1-4)GlcNAc(b1-3)Gal(b1-4)GlcNAc(b1-6)[Gal(b1-3)]GalNAc
Method in brief: as §1

[24] = target: Gal(b1-4)GlcNAc(b1-3)Gal(b1-4)[Fuc(a1-3)]GlcNAc(b1-3)Gal(b1-4)[Fuc(a1-3)]GlcNAc
Method in brief: as §1

[25] = target: Gal(b1-4)GlcNAc(b1-3)[Fuc(a1-3)GlcNAc(b1-6)]Gal(b1-4)Glc
Method in brief: as §1

[26] = target: Gal(b1-6)Gal
Method in brief: as §1

[27] = target: GalNAc(b1-4)GlcNAc(b1-2)Man(a1-3)[GalNAc(b1-4)GlcNAc(b1-2)Man(a1-6)]Man(b1-4)GlcNAc(b1-4)GlcNAc
Method in brief: as §1

[28] = target: GalNAc(b1-6)GalNAc
Method in brief: as §1

[29] = target: Glc(a1-6)Glc(a1-6)Glc(a1-6)Glc
Method in brief: as §1

[30] = target: GlcNAc(a1-4)Gal(b1-4)GlcNAc(b1-3)Gal(b1-4)[Fuc(a1-3)]GlcNAc(b1-3)Gal(b1-4)[Fuc(a1-3)]GlcNAc
Method in brief: as §1

[31] = target: GlcNAc(b1-2)[GlcNAc(b1-4)]Man(a1-3)[GlcNAc(b1-4)][GlcNAc(b1-2)[GlcNAc(b1-6)]Man(a1-6)]Man(b1-4)GlcNAc(b1-4)GlcNAc
Method in brief: as §1

[32] = target: GlcNAc(b1-2)[GlcNAc(b1-6)]Man(a1-6)[GlcNAc(b1-2)Man(a1-3)]Man(b1-4)GlcNAc(b1-4)GlcNAc
Method in brief: as §1

[33] = target: GlcNAc(b1-3)Gal(b1-4)GlcNAc
Method in brief: as §1

[34] = target: GlcNAc(b1-3)Gal(b1-4)GlcNAc(b1-2)[GlcNAc(b1-3)Gal(b1-4)GlcNAc(b1-6)]Man(a1-6)[GlcNAc(b1-3)Gal(b1-4)GlcNAc(b1-2)Man(a1-3)]Man(b1-4)GlcNAc(b1-4)GlcNAc
Method in brief: as §1

[35] = target: GlcNAc(b1-3)Gal(b1-4)GlcNAc(b1-3)Gal(b1-4)GlcNAc(b1-3)Gal(b1-4)GlcNAc(b1-3)Gal(b1-4)GlcNAc(b1-2)Man(a1-3)[GlcNAc(b1-3)Gal(b1-4)GlcNAc(b1-3)Gal(b1-4)GlcNAc(b1-3)Gal(b1-4)GlcNAc(b1-3)Gal(b1-4)GlcNAc(b1-2)Man(a1-6)]Man(b1-4)GlcNAc(b1-4)[Fuc(a1-6)]GlcNAc
Method in brief: as §1

[36] = target: GlcNAc(b1-4)[GlcNAc(b1-6)]GalNAc
Method in brief: as §1

[37] = target: Man(a1-2)Man(a1-3)[Man(a1-2)Man(a1-6)]Man(a1-6)[Man(a1-2)Man(a1-2)Man(a1-3)]Man(b1-4)GlcNAc(b1-4)GlcNAc
Method in brief: as §1

[38] = target: Man(a1-3)[Man(a1-6)]Man
Method in brief: as §1

[39] = target: Man(a1-3)[Man(a1-6)]Man(a1-6)[Man(a1-2)Man(a1-3)]Man(b1-4)GlcNAc(b1-4)GlcNAc
Method in brief: as §1

[40] = target: Neu5Ac(a2-3)Gal(b1-3)GalNAc
Method in brief: as §1

[41] = target: Neu5Ac(a2-3)Gal(b1-3)GlcNAc(b1-2)Man
Method in brief: as §1

[42] = target: Neu5Ac(a2-3)Gal(b1-4)GlcNAc6S
Method in brief: as §1

[43] = target: Neu5Ac(a2-3)Gal(b1-4)[Fuc(a1-3)]GlcNAc(b1-3)GalNAc
Method in brief: as §1

[44] = target: Neu5Ac(a2-6)Gal(b1-4)GlcNAc(b1-2)[Neu5Ac(a2-6)Gal(b1-4)GlcNAc(b1-6)]Man(a1-6)[Neu5Ac(a2-6)Gal(b1-4)GlcNAc(b1-2)Man(a1-3)][GlcNAc(b1-4)]Man(b1-4)GlcNAc(b1-4)GlcNAc
Method in brief: as §1

[45] = target: Neu5Ac(a2-6)Gal(b1-4)GlcNAc(b1-3)Gal(b1-4)GlcNAc(b1-2)Man(a1-3)[Neu5Ac(a2-6)Gal(b1-4)GlcNAc(b1-3)Gal(b1-4)GlcNAc(b1-2)Man(a1-6)]GalNAc
Method in brief: as §1

[46] = target: Neu5Ac(a2-6)Gal(b1-4)GlcNAc(b1-3)Gal(b1-4)GlcNAc(b1-3)Gal(b1-4)GlcNAc(b1-2)Man(a1-3)[Neu5Ac(a2-6)Gal(b1-4)GlcNAc(b1-3)Gal(b1-4)GlcNAc(b1-3)Gal(b1-4)GlcNAc(b1-2)Man(a1-6)]GalNAc
Method in brief: as §1

[47] = target: Neu5Ac(a2-6)Gal(b1-4)GlcNAc(b1-6)[Gal(b1-3)GlcNAc(b1-3)]Gal(b1-4)Glc
Method in brief: as §1

[48] = target: Neu5Ac(a2-6)Gal(b1-4)GlcNAc(b1-6)[Gal(b1-3)]GalNAc
Method in brief: as §1

[49] = target: Neu5Gc(a2-3)Gal(b1-3)[Fuc(a1-4)]GlcNAc
Method in brief: as §1

B1: SP15308F-bth-333-19-333 (Bacteroides thetaiotaomicron) (protein)
chain: SCNNEWESEQYVQMVSFKAPVNAQGVTPIYIRYKPEGKVTYQLPLIVSGSTMNSKDLNVHVGLDLDTLDVLNVEHFGSRKELFFKPLENKYYEFPETVQIPAGECTSLLPIDFALKDLDQVDKWVLPLAIQSNDPSHNYQANPRKFYRRAMLRISPFNDYSGQYSATAYKVYFKGNEKEAIVPEYHTSYVIDDKTIFFYAGLIDIDRLDRKYYKIKFEFTEEKIDLQTRKLKISSDNEDINLVVKGQPSYTVEEEMDATRPYLKHIYVTINNLEYEFTDYTSVPGYPLEYVVKGSLTMERKINTQIPDEDQAIEW
- glycan array binding signal (z-score) [1]: -0.518
- glycan array binding signal (z-score) [2]: 0.606
- glycan array binding signal (z-score) [3]: 3.55
- glycan array binding signal (z-score) [4]: -0.455
- glycan array binding signal (z-score) [5]: -0.717
- glycan array binding signal (z-score) [6]: 0.652
- glycan array binding signal (z-score) [7]: 6.34
- glycan array binding signal (z-score) [8]: 7.35
- glycan array binding signal (z-score) [9]: 0.13
- glycan array binding signal (z-score) [10]: -1.04
- glycan array binding signal (z-score) [11]: -0.976
- glycan array binding signal (z-score) [12]: -1.15
- glycan array binding signal (z-score) [13]: 0.375
- glycan array binding signal (z-score) [14]: 2.88
- glycan array binding signal (z-score) [15]: -1.02
- glycan array binding signal (z-score) [16]: -0.531
- glycan array binding signal (z-score) [17]: 0.062
- glycan array binding signal (z-score) [18]: -0.026
- glycan array binding signal (z-score) [19]: -0.769
- glycan array binding signal (z-score) [20]: 1.45
- glycan array binding signal (z-score) [21]: 0.279
- glycan array binding signal (z-score) [22]: 3.23
- glycan array binding signal (z-score) [23]: -0.045
- glycan array binding signal (z-score) [24]: 0.753
- glycan array binding signal (z-score) [25]: -0.005
- glycan array binding signal (z-score) [26]: -0.244
- glycan array binding signal (z-score) [27]: 1.38
- glycan array binding signal (z-score) [28]: 2.02
- glycan array binding signal (z-score) [29]: -0.539
- glycan array binding signal (z-score) [30]: 2.63
- glycan array binding signal (z-score) [31]: -1.46
- glycan array binding signal (z-score) [32]: -0.327
- glycan array binding signal (z-score) [33]: -0.835
- glycan array binding signal (z-score) [34]: 2.85
- glycan array binding signal (z-score) [35]: 2.43
- glycan array binding signal (z-score) [36]: 0.249
- glycan array binding signal (z-score) [37]: -0.143
- glycan array binding signal (z-score) [38]: -0.694
- glycan array binding signal (z-score) [39]: -0.363
- glycan array binding signal (z-score) [40]: 1.83
- glycan array binding signal (z-score) [41]: 1.15
- glycan array binding signal (z-score) [42]: 1.4
- glycan array binding signal (z-score) [43]: 3.76
- glycan array binding signal (z-score) [44]: 0.627
- glycan array binding signal (z-score) [45]: 3.27
- glycan array binding signal (z-score) [46]: 2.6
- glycan array binding signal (z-score) [47]: -0.927
- glycan array binding signal (z-score) [48]: -0.014
- glycan array binding signal (z-score) [49]: 0.217

Reference: the supplement of paper PMC8728848
